Measurements taken from PubChem BioAssay (NCI).
About 83,000 compounds went through this panel and 20% of them were active in at least one assay; those are over-represented in the sample as a whole.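 48-hour exposure, single concentration, 96-well plates; percent growth endpoint where 0 means no net growth. Active: below 10.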

Legend:
Experiment in all cases: NCI-60 one-dose screen, 48 h (100 = growth as untreated, 0 = no growth, -100 = all killed)
Conditions in all cases: 10 µM unless noted
DU-145 prostate = test system: DU-145 prostate
K-562 leukemia = test system: K-562 leukemia
MDA-MB-231 breast = test system: MDA-MB-231 breast
RXF 393 renal = test system: RXF 393 renal
SF-268 CNS = test system: SF-268 CNS
SF-539 CNS = test system: SF-539 CNS
UACC-257 melanoma = test system: UACC-257 melanoma
M14 melanoma = test system: M14 melanoma
MALME-3M melanoma = test system: MALME-3M melanoma
SF-295 CNS = test system: SF-295 CNS

Measured: growth

NC(=O)c1cc(Cl)ccc1NC(=O)COc1ccccc1
inactive: DU-145 prostate 60.4% | K-562 leukemia 18.1% | MDA-MB-231 breast 77.4% | RXF 393 renal 55% | SF-268 CNS 66.2% | SF-539 CNS 18.2% | UACC-257 melanoma 84.4% | M14 melanoma 28.2%

COc1cccc(OC)c1OC(=O)c1ccccc1
inactive: DU-145 prostate 119% | K-562 leukemia 105% | MALME-3M melanoma 106% | RXF 393 renal 109% | SF-268 CNS 111% | SF-295 CNS 79.5% | SF-539 CNS 99.1% | UACC-257 melanoma 99.5% | M14 melanoma 109%

COc1ccc(/C=C(\C#N)c2ccc(OC)cc2)cc1
inactive: DU-145 prostate 72.3% | K-562 leukemia 20.1% | MDA-MB-231 breast 72.8% | RXF 393 renal 65.3% | SF-268 CNS 78.4% | SF-295 CNS 47% | SF-539 CNS 79.7% | UACC-257 melanoma 83.8% | M14 melanoma 61.9%

Clc1nc(-c2ccccn2)nc2sc3c(c12)CCCCCC3
inactive: DU-145 prostate 22.6% | K-562 leukemia 79.8% | MALME-3M melanoma 94.2% | MDA-MB-231 breast 117% | SF-268 CNS 94.6% | SF-539 CNS 97.3% | M14 melanoma 86.8%

Oc1ccccc1/C=N/Nc1nc2ccccc2s1
inactive: DU-145 prostate 48% | K-562 leukemia 41% | MDA-MB-231 breast 37.7% | RXF 393 renal 86.3% | SF-268 CNS 32.3% | SF-295 CNS 27.9% | SF-539 CNS 44.6% | UACC-257 melanoma 58.7% | M14 melanoma 56.6%

Clc1ccc(Nc2ccnc(N3CCN(c4ccnc5cc(Cl)ccc45)CC3)n2)cc1
inactive: DU-145 prostate 78.2% | K-562 leukemia 15.7% | MDA-MB-231 breast 33.8% | RXF 393 renal 62.6% | SF-268 CNS 57.3% | SF-295 CNS 18.8% | SF-539 CNS 62.2% | UACC-257 melanoma 81.7% | M14 melanoma 33.7%

O=C1C(Cl)=C(NCCCN2CCOCC2)C(=O)c2ccccc21
inactive: DU-145 prostate 126% | K-562 leukemia 60.3% | MDA-MB-231 breast 97.3% | RXF 393 renal 108% | SF-268 CNS 106% | SF-295 CNS 109% | SF-539 CNS 125% | UACC-257 melanoma 73.3% | M14 melanoma 101%

CCCCNNC(=O)c1ccc(Br)cc1
inactive: DU-145 prostate 50.9% | K-562 leukemia 29.9% | MDA-MB-231 breast 76.1% | RXF 393 renal 69.5% | SF-268 CNS 56.4% | SF-295 CNS 38.4% | SF-539 CNS 61.4% | UACC-257 melanoma 16.3% | M14 melanoma 42%
